Assay outcomes (PubChem BioAssay)
The sample as a whole holds a higher share of hits than the screen did.
S aureus helic = blocks Staphylococcus aureus DNA helicase. purified S. aureus helicase, fluorescence unwinding assay. inhibition, % (test concentration not listed). 0.05% of 120,000 active; in the data active = inhibition above about 25%, passing the limit was not always enough
Sa growth inh = S. aureus growth inhibition | 0.53% of 170,000 active | relative growth, % (no concentration beside the values) | S. aureus RN4220 growth, OD600, 20 h, 42 °C; active compounds read low;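 active = relative growth at most 50% at the other temperature and 20+ points below 30 °C, or under 10% at both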
Large screens that a line does not name were inactive; ! = not confirmed by another sample.

CCc1nc2sc3c(SCC(N)=O)ncnc3c2c2c1CCCC2	none
CN1CCN(NC(=O)Cc2cccs2)CC1	none
Cc1cc(C)c2c(c1)/C(=N\OCC(=O)N1CCCc3ccccc31)C(=O)N2	none
CCC(=O)Nc1c(-c2ccccc2)c2cc(Br)ccc2[nH]c1=O	none (no result: Sa growth inh)
CCCCN1C(=O)c2ccc(C(=O)OCc3csc(C)n3)cc2C1=O	none
Cc1c(C)[n+]([O-])c2ccc3c(non3O)c12	Sa growth inh 1.9
C=CCn1c(SC(C)C(N)=O)nc2ccc(Cl)cc2c1=O (centres undefined)	none
Cc1cccc(CCNC(=O)Cc2noc3ccccc23)c1	none
CN(C)c1ccc(C=Nc2ccc(C(=O)O)cc2)cc1	none
O=C(CN1C(=O)CCC1=O)NC(=S)Nc1cccc(-c2nc3ccccc3o2)c1	none
O=C(CN1C(=O)C2C3C=CC(C3)C2C1=O)N1CCSC1=NCCc1ccccc1 (centres undefined)	none
O=C(NCc1cccnc1)c1cn(C2CC2)c2cc(N3CCN(C(=O)c4cccc(Cl)c4)CC3)c(F)cc2c1=O	Sa growth inh 4.6
COC(=O)c1ccc(COC(=O)c2cc(-c3ccco3)nc3ccccc23)cc1	none
Clc1ccc(C2Nc3ccccc3O2)cc1 (centres undefined)	none (no result: S aureus helic)
CCc1ccc(NC(=O)CC2C(=O)OCCN2CC)cc1 (centres undefined)	none (no result: S aureus helic)
CC1COc2c(N3CCN(C)CC3)c(F)cc3c(=O)c(C(=O)OCc4ccccn4)cn1c23 (centres undefined)	Sa growth inh -1.0
CCCCn1nnnc1CSc1nnc(-c2cc(OC)c(OC)c(OC)c2)n1-c1ccccc1F	none
CC(C)(C)C1CCc2nc(NC(=O)c3cccc(Cl)c3)sc2C1 (centres undefined)	Sa growth inh 13 (no result: S aureus helic)
C/C(=N\O)c1cc(-c2ccccc2)no1	Sa growth inh -0.7 (no result: S aureus helic)
CC(N=c1ccccn1C(=O)Nc1ccc(Cl)c(Cl)c1)c1ccco1 (centres undefined)	Sa growth inh -0.8
COC(=O)c1ccc(-n2c(C)ccc2C)cc1	none
CC1COc2c(F)c(F)cc3c(=O)c(C(=O)O)cn1c23 (centres undefined)	none (no result: Sa growth inh)
Cn1c(C2CC(=O)N(c3cccc4ccccc34)C2)nc2ccccc21 (centres undefined)	Sa growth inh 0.4
CCc1ccc(Nc2c3c(nc4ccccc24)CCCC3)cc1	none
Cc1nc2c(C(=O)NCCc3ccccc3)c[nH]n2c(=O)c1Cl	none
CC1Cc2ccccc2N1C(=O)COC(=O)c1ccc(Cl)c(N)c1 (centres undefined)	none
Cn1nnc2c(NCC(=O)C(C)(C)C)nc(Cc3ccc(Cl)cc3Cl)nc21	none
Oc1c(C(O)(C(F)(F)F)C(F)(F)F)ccc2cccnc12	Sa growth inh -0.3
CCCCC(=O)NC(c1ccco1)c1cc(Cl)c2cccnc2c1O (centres undefined)	Sa growth inh 20.4
O=C(Nc1nnc(/N=C/c2cccs2)s1)c1ccc(Cl)cc1Cl	none (no result: Sa growth inh)
Cc1c(C(=O)NCCCN2CCOCC2)cc(-c2ccccc2)n1-c1ccccc1	none (no result: S aureus helic)
CCOc1cccc(OCC)c2c(C)nc(C)c1-2	none
COc1ccc(Nc2cc(C(=O)O)c3ccccc3n2)cc1	none
CCOC(=O)Cc1nc(C)cc(C)n1	none
CC(C)(C)N1COc2ccc3c4c(oc3c2C1)C(=O)c1ccccc1C4=O	none
CCOc1ccc(S(=O)(=O)/N=C2/C=C(Sc3ncn[nH]3)C(=O)c3ccccc32)cc1	none
COc1ccc(CCNC(=O)c2c[nH]n3c(=O)c(Cc4ccccc4Cl)c(C)nc23)cc1OC	Sa growth inh 0.7 (no result: S aureus helic)
O=C(COc1ccc(C(=O)c2ccc(F)cc2)cc1)NCCN1C(=O)CSC1=O	none (no result: Sa growth inh)
CCn1cc(C(=O)O)c(=O)c2cc(F)c(N3CCNC(C)C3)c(F)c21 (centres undefined)	Sa growth inh -0.6 (no result: S aureus helic)
NCCN1C(=O)S/C(=C\c2ccc(Cl)c(Cl)c2)C1=O	Sa growth inh -0.6
CCS(=O)(=O)c1ncc(Cl)c(C(=O)N2CCN(c3cccc(Cl)c3)CC2)n1	Sa growth inh 7.0 (no result: S aureus helic)
Cc1[nH]nc(-c2ccc(O)c(C)c2O)c1Oc1ccccc1	none
CCc1nnc(NC(=O)c2ccc(S(=O)(=O)N3CCCC3)cc2)o1	none
COc1ccc(C2=Nn3c([n+](C)c4ccccc43)SC2)cc1	Sa growth inh 1.4
CN=C1SC(CC(=O)Nc2ccc(OC)c(OC)c2)C(=O)N1/N=C(\C)c1ccc(OCC#N)cc1 (centres undefined)	none
CCc1ccc(NC(=O)CCC2=NS(=O)(=O)c3ccccc3N2)cc1	none
O=S(=O)(c1cccs1)c1cccs1	none (no result: S aureus helic)
S=c1[nH]nc(-c2ccc3c(c2)OCO3)o1	Sa growth inh 36
Cc1cc(O)ccc1Sc1ccc(O)cc1C	Sa growth inh 30.2
Nc1noc2oc3nc(-c4ccncc4)cc(C(F)(F)F)c3c12	none
CCCn1cnc2c1c(=O)[nH]c(=O)n2C	none (no result: S aureus helic)
N#C/C(=C\Nc1cccc(Cl)c1)S(=O)(=O)Cc1ccco1	none (no result: S aureus helic)
CN1/C(=C\C(=O)CSCCO)C(C)(C)c2ccccc21	Sa growth inh -0.5
CC[C@H]1OC(=O)C[C@@H](O)[C@H](C)[C@@H](O[C@@H]2O[C@H](C)[C@@H](O[C@H]3C[C@@](C)(O)[C@@H](O)[C@H](C)O3)[C@H](N(C)C)[C@H]2O)[C@@H](CC=O)C[C@@H](C)C(=O)/C=C/C(C)=C/[C@@H]1CO[C@@H]1O[C@H](C)[C@@H](O)[C@@H](OC)[C@H]1OC	Sa growth inh -0.2 (no result: S aureus helic)
Sc1nc2c(Cl)c(Cl)c(Cl)cc2o1	Sa growth inh -0.8
COc1ccc(-c2nc(C#N)c(N(C)C)o2)cc1	none
Cc1ccc(C(=O)OC2=C(c3ccccc3)C(=O)c3ccccc3C2=O)cc1	none
CN(CCc1ccccn1)C(=S)NCc1ccccc1	none
COc1ccc(-c2n[nH]c(=S)o2)cc1OC	none
CNC(=O)c1ccc(N2C(=O)C3C4C=CC(C4)C3C2=O)cc1 (centres undefined)	none
O=C(O)COc1ccc(-c2nnco2)cc1	none
Cc1ccc(CNC(=O)Cn2sc3nc(C)cc(C)c3c2=O)cc1	none
O=C(CSc1nnc(CNc2ccc(F)cc2)o1)N1CCOCC1	none
CO[C@@]1(NC(=O)Cc2cccs2)C(=O)N2C(C(=O)O)=C(COC(N)=O)CS[C@@H]21	Sa growth inh -1.0 (no result: S aureus helic)
Cc1oc2c(c1C(=O)NCCCN1CCOCC1)C(=O)c1ccccc1C2=O	Sa growth inh 1.7
O=C1OC(NCc2cccnc2)(c2ccccc2)c2ccccc21 (centres undefined)	none
N#CSc1c(Cl)nc2sccn12	Sa growth inh 1.8
CC1(C(=O)O)CCC(C(=O)N2CCc3ccccc32)C1(C)C (centres undefined)	none (no result: Sa growth inh)
O=C(O)c1cn(C2CC2)c2cc(N3CCNCC3)c(F)cc2c1=O	Sa growth inh 0.7! (no result: S aureus helic)
COc1cccc(NC(=O)COC(=O)CC23CC4CC(CC(C4)C2)C3)c1	none
Cc1ccc(Cl)cc1N1CCN(Cn2sc3ccccc3c2=O)CC1	Sa growth inh -0.4
Cc1c2oc3c(C)ccc(C(=O)N[C@@H]4C(=O)N[C@H](C(C)C)C(=O)N5CCC[C@H]5C(=O)N(C)CC(=O)N(C)[C@@H](C(C)C)C(=O)O[C@@H]4C)c3nc-2c(C(=O)N[C@@H]2C(=O)N[C@H](C(C)C)C(=O)N3CCC[C@H]3C(=O)N(C)CC(=O)N(C)[C@@H](C(C)C)C(=O)O[C@@H]2C)c(N)c1=O	Sa growth inh -0.6 (no result: S aureus helic)
CCCCC/C=C/CCC(=O)N[C@H]1[C@H](Oc2c3cc4cc2Oc2ccc(cc2Cl)[C@@H](O[C@@H]2O[C@H](CO)[C@@H](O)[C@H](O)[C@H]2NC(C)=O)[C@@H]2NC(=O)[C@H](NC(=O)[C@@H]4NC(=O)[C@H]4NC(=O)C(Cc5ccc(c(Cl)c5)O3)NC(=O)[C@H](N)c3ccc(O)c(c3)Oc3cc(O)cc4c3)c3ccc(O)c(c3)-c3c(OC4O[C@H](CO)[C@@H](O)[C@H](O)[C@@H]4O)cc(O)cc3[C@@H](C(=O)O)NC2=O)O[C@H](CO)[C@@H](O)[C@@H]1O (some centres undefined)	Sa growth inh -0.1 (no result: S aureus helic)
CS(=O)(=O)CCC(C(=O)n1nnc2ccccc21)N1C(=O)c2ccccc2C1=O (centres undefined)	none
Cc1oc2c(c1C(=O)NCCC(C)C)C(=O)c1ccccc1C2=O	none
c1ccc(-n2nnnc2OCCOc2nnnn2-c2ccccc2)cc1	none
CCn1c2ccccc2c2cc(N3C(=O)C=CC3=O)ccc21	Sa growth inh 3.8 (no result: S aureus helic)
NNc1ccc(Cl)c(Cl)c1	none
Oc1c(C(c2ccc(F)cc2)N2CCCCC2)ccc2cccnc12 (centres undefined)	none
